Assay results from PubChem BioAssay.
Calls of active or inactive are those of the source.

Assay: FRG1 expression reporter modulators in myotubes – cell-based, C2C12 myotubes, firefly/Renilla luciferase, luminescence, FRG1 inhibition for FSHD, primary screen (AID 1084)
Details: FRG1 promoter luciferase, higher = more signal, called active from +8 up or from −8 down

Question: Which z-score does the source give for `NC(=O)NCC#Cc1ccc2c(c1)[C@]1(C(=O)N2)[C@H](c2ccc(O)cc2)N2[C@H](c3ccccc3)[C@H](c3ccccc3)OC(=O)[C@H]2[C@@H]1C(=O)N1CCCCCCC1` here?
Answer: Its z-score is -1.21 (inactive).

Question: Which z-score does the source give for `O=C(CS)NCCCCCNC(=O)[C@H]1C[C@H]2C(=O)N3CCC[C@H]3C(=O)N2[C@H]1c1cccc(OCCO)c1` here?
Answer: Its z-score is 0.556 (inactive).

Question: Which z-score does the source give for `CO[C@H]1COC(=O)[C@H](C)NC(=O)[C@@H](C)COC(=O)CC=C[C@@H]1C` here?
Answer: Its z-score is -0.599 (inactive).

Question: For `C=CCOC(=O)[C@H]1[C@@H]2C(=O)O[C@@H](c3ccccc3)[C@@H](c3ccccc3)N2[C@@H](c2ccc(OCCOC(=O)[C@H]3C[C@H]4C(=O)N5CCC[C@H]5C(=O)N4[C@H]3c3cccc(OCCO)c3)cc2)[C@]12C(=O)Nc1ccc(I)cc12`, which z-score is on record?
Answer: The z-score was 1.07 (inactive).

Question: Which z-score does the source give for `CCN1C(=O)[C@H]2[C@H]3[C@H](O)[C@H](O)CC(=NOCC=C(C)CCC=C(C)C)[C@H]3CC[C@H]2C1=O` here?
Answer: The z-score was -0.454 (inactive).

Question: Which z-score does the source give for `CC(C)[C@@H](OCc1ccccc1)[C@H](C)C=NOC[C@@H](C)[C@H](OCc1ccccc1)C(C)C` here?
Answer: The z-score was -0.108 (inactive).

Question: Which z-score does the source give for `CC=CC1=C(CO)[C@H](O)[C@H]2O[C@H]2[C@H]1O` here?
Answer: Its z-score is -0.0975 (inactive).

Question: For `COc1ccc(COC(=O)NN=C2C[C@@H](O)[C@@H](O)[C@@H]3[C@@H]4C(=O)N(Cc5ccc6c(c5)OCO6)C(=O)[C@@H]4CC[C@@H]23)cc1`, which z-score is on record?
Answer: Its z-score is -0.918 (inactive).

Question: Which z-score does the source give for `CN1C(=O)C2C=CC(C(O)c3ccc(I)cc3)N(NC(=O)OC(C)(C)C)C2C1=O` (stereo unspecified) here?
Answer: Its z-score is -3.23 (inactive).

Question: With `COc1ccc(COC(=O)NN=C2C[C@@H](O)[C@@H](O)[C@@H]3[C@@H]4C(=O)N(c5ccc(F)cc5F)C(=O)[C@@H]4CC[C@@H]23)cc1` as the compound, how does the z-score read?
Answer: Its z-score is -0.138 (inactive).

Question: For `CCOC(=O)[C@H](CC(C)C)NC(=O)CCC1CC(OC(=O)NCCc2ccc(F)cc2)CC2(CCCC(COC(=O)NCc3ccccc3)O2)O1` (stereo partly specified), which z-score is on record?
Answer: Its z-score is 2.94 (inactive).

Assay: small molecules captured by biotinylated probe aFST – biochemical, small-molecule microarray, fluorescence 635/667, stem cell growth factor project, primary screen (AID 1086);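 further: score merges 667 nm fluorescence with signal-to-noise of each printed compound spot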
Details: higher = more signal

Question: With `C[C@@H]1CCC2C(=O)N(Cc3ccccc3)C[C@@H](O)CN2[C@H]1c1ccc(Br)cc1` (stereo partly specified) as the compound, how does the composite z-score read?
Answer: Its composite z-score is -0.0584.

Question: Which composite z-score does the source give for `CCOC(=O)CCN1C(=O)[C@H]2[C@H]3[C@H](O)[C@H](O)CC(=O)[C@H]3CC[C@H]2C1=O` here?
Answer: Its composite z-score is 0.372.

Question: For `C#CCCCON=C1C[C@@H](O)[C@@H](O)[C@@H]2[C@@H]3C(=O)N(CCC(=O)OCC)C(=O)[C@@H]3CC[C@@H]12`, which composite z-score is on record?
Answer: Its composite z-score is 0.63.

Question: For `O=C1[C@H]2[C@H]3[C@H](O)[C@H](O)CC(=NOCc4ccccc4)[C@H]3CC[C@H]2C(=O)N1C[C@@H]1CCCO1`, which composite z-score is on record?
Answer: The composite z-score was 0.14.

Question: Which composite z-score does the source give for `C#CCCCON=C1C[C@@H](O)[C@@H](O)[C@@H]2[C@@H]3C(=O)N([C@@H](C)c4ccccc4)C(=O)[C@@H]3CC[C@H]12` here?
Answer: Its composite z-score is 0.342.

Question: For `CCOC(=O)[C@H](Cc1ccccc1)NC(=O)CCC1CC(OC(=O)NCc2ccc3c(c2)OCO3)CC2(CCCC(COC(=O)NCc3cccc(C(F)(F)F)c3)O2)O1` (stereo partly specified), which composite z-score is on record?
Answer: The composite z-score was 0.348.

Question: With `C=CC[C@@H]1C=C[C@H](ON=C(C)CCN2CCc3nc(CC)c(CC)cc3C2)[C@@H](CO)O1` as the compound, how does the composite z-score read?
Answer: Its composite z-score is 0.553.

Question: For `O=C1C2C=CC(C(O)c3ccc([N+](=O)[O-])cc3)N(Nc3ccc([N+](=O)[O-])cc3)C2C(=O)N1c1ccccc1` (stereo unspecified), which composite z-score is on record?
Answer: Its composite z-score is 1.02.

Question: With `CC(C)[C@H](NC(=O)OC(C)(C)C)[C@@H](O)CC(=O)OC(C)(C)C` as the compound, how does the composite z-score read?
Answer: The composite z-score was -0.357.

Question: Which composite z-score does the source give for `NCCCCCNC(=O)[C@@H]1C[C@@H]2C(=O)N3CCC[C@H]3C(=O)N2[C@@H]1c1cccc(OCCO)c1` here?
Answer: The composite z-score was 1.68.

Question: Which composite z-score does the source give for `COC(=O)CC=C[C@H](C)[C@@H](OCc1ccccc1Br)C(C)C` here?
Answer: The composite z-score was -0.0799.

Question: Which composite z-score does the source give for `COc1ccc([Si](C)(C)[C@H]2[C@H](CCO)O[C@@]3(C(=O)N(Cc4cccc(NC(=O)[C@H](C)O)c4)c4ccccc43)[C@@H]2C)cc1` here?
Answer: Its composite z-score is -0.0054.

Question: With `CCOC(=O)CCN1C(=O)[C@H]2[C@H]3[C@H](O)C=CC(=O)[C@@H]3CC[C@H]2C1=O` as the compound, how does the composite z-score read?
Answer: Its composite z-score is -0.0371.

Question: Which composite z-score does the source give for `CCN1C(=O)[C@H]2[C@H]3[C@H](O)[C@H](O)CC(=NOC[C@@H](C)[C@H](OCc4ccccc4)C(C)C)[C@@H]3CC[C@H]2C1=O` here?
Answer: The composite z-score was 0.0662.

Question: Which composite z-score does the source give for `CO[C@H]1COC(=O)[C@H](C)COC(=O)CC=C[C@@H](C)[C@H](OC)COC(=O)CC=C[C@@H]1C` here?
Answer: Its composite z-score is -0.08.

Question: With `C=C(CCCC)C(=O)CC[C@@H](OC(C)=O)c1cccc(OCCO)c1` as the compound, how does the composite z-score read?
Answer: The composite z-score was -0.507.

Question: Which composite z-score does the source give for `C[C@H](c1ccccc1)N1C(=O)[C@H]2[C@@H]3C(=CC[C@H]2C1=O)C(=O)[C@H]1O[C@H]1[C@H]3O` here?
Answer: The composite z-score was 0.128.

Question: With `CC(C)CON=C1C[C@@H](O)[C@@H](O)[C@@H]2[C@@H]3C(=O)N(C[C@@H]4CCCO4)C(=O)[C@@H]3CC[C@H]12` as the compound, how does the composite z-score read?
Answer: The composite z-score was -0.179.

Question: With `CCOC(=O)C1=CC[C@H]2C(=O)N(CC)C(=O)[C@@H]12` as the compound, how does the composite z-score read?
Answer: Its composite z-score is 0.406.

Question: For `C#CCCCON=C1C[C@@H](O)[C@@H](O)[C@@H]2[C@@H]3C(=O)N(c4cccc(Oc5ccccc5)c4)C(=O)[C@@H]3CC[C@@H]12`, which composite z-score is on record?
Answer: The composite z-score was 0.319.

Question: Which composite z-score does the source give for `CC(CCN1CCc2nc(-c3ccccc3)c(-c3ccccc3)cc2C1)=NOC(C)CN1CCCCc2nc(C)c(C)cc21` (stereo unspecified) here?
Answer: Its composite z-score is 0.465.

Question: For `CCOC(=O)[C@H](CC(C)C)NC(=O)CCC1CC(OC(=O)NCc2cccc3ccccc23)CC2(CCCC(COC(=O)NCCc3ccccc3OC)O2)O1` (stereo partly specified), which composite z-score is on record?
Answer: Its composite z-score is 0.402.

Question: Which composite z-score does the source give for `COc1cccc([C@@H]2Oc3ccc(Br)cc3C(=O)[C@H]2O)c1` here?
Answer: Its composite z-score is 0.0846.

Question: Which composite z-score does the source give for `CS(=O)(=O)CCOC(=O)C1=CC(CCCO)=CC(c2cccs2)N(Cc2cccc(OC(F)(F)F)c2)C=C1C(=O)OCCS(C)(=O)=O` (stereo unspecified) here?
Answer: Its composite z-score is 0.425.

Question: For `NC(=O)NCC#Cc1ccc2c(c1)[C@]1(C(=O)N2)[C@H](c2ccc(O)cc2)N2[C@H](c3ccccc3)[C@H](c3ccccc3)OC(=O)[C@H]2[C@@H]1C(=O)N1CCCCCCC1`, which composite z-score is on record?
Answer: The composite z-score was 2.31.

Question: Which composite z-score does the source give for `O=C(CS)NCCCCCNC(=O)[C@H]1C[C@H]2C(=O)N3CCC[C@H]3C(=O)N2[C@H]1c1cccc(OCCO)c1` here?
Answer: Its composite z-score is 0.442.

Question: For `CO[C@H]1COC(=O)[C@H](C)NC(=O)[C@@H](C)COC(=O)CC=C[C@@H]1C`, which composite z-score is on record?
Answer: Its composite z-score is 0.0356.

Question: With `C=CCOC(=O)[C@H]1[C@@H]2C(=O)O[C@@H](c3ccccc3)[C@@H](c3ccccc3)N2[C@@H](c2ccc(OCCOC(=O)[C@H]3C[C@H]4C(=O)N5CCC[C@H]5C(=O)N4[C@H]3c3cccc(OCCO)c3)cc2)[C@]12C(=O)Nc1ccc(I)cc12` as the compound, how does the composite z-score read?
Answer: The composite z-score was 2.63.

Question: Which composite z-score does the source give for `CCN1C(=O)[C@H]2[C@H]3[C@H](O)[C@H](O)CC(=NOCC=C(C)CCC=C(C)C)[C@H]3CC[C@H]2C1=O` here?
Answer: Its composite z-score is 0.617.

Question: With `CC(C)[C@@H](OCc1ccccc1)[C@H](C)C=NOC[C@@H](C)[C@H](OCc1ccccc1)C(C)C` as the compound, how does the composite z-score read?
Answer: Its composite z-score is -0.0889.

Question: Which composite z-score does the source give for `CC=CC1=C(CO)[C@H](O)[C@H]2O[C@H]2[C@H]1O` here?
Answer: The composite z-score was -0.191.

Question: For `COc1ccc(COC(=O)NN=C2C[C@@H](O)[C@@H](O)[C@@H]3[C@@H]4C(=O)N(Cc5ccc6c(c5)OCO6)C(=O)[C@@H]4CC[C@@H]23)cc1`, which composite z-score is on record?
Answer: The composite z-score was 1.18.

Question: With `CN1C(=O)C2C=CC(C(O)c3ccc(I)cc3)N(NC(=O)OC(C)(C)C)C2C1=O` (stereo unspecified) as the compound, how does the composite z-score read?
Answer: Its composite z-score is 1.18.

Question: Which composite z-score does the source give for `COc1ccc(COC(=O)NN=C2C[C@@H](O)[C@@H](O)[C@@H]3[C@@H]4C(=O)N(c5ccc(F)cc5F)C(=O)[C@@H]4CC[C@@H]23)cc1` here?
Answer: Its composite z-score is 0.562.

Question: Which composite z-score does the source give for `CCOC(=O)[C@H](CC(C)C)NC(=O)CCC1CC(OC(=O)NCCc2ccc(F)cc2)CC2(CCCC(COC(=O)NCc3ccccc3)O2)O1` (stereo partly specified) here?
Answer: Its composite z-score is 0.223.
